Source: PubChem BioAssay (EPA / NIEHS)
Calls of active or inactive are those of the source. Rule for the calls: active = hit-call score of the fitted dose curve at least 0.9, where 1 is the maximum; inactive = score below 0.9.

Columns and labels:
Conditions in all cases: mRNA level, 48 h; actives raise or lower the signal
[1] = read-out: Interleukin 6 (IL6), IL6 (gene 3569); experiment: LTEA_HepaRG_IL6: Life Technologies and Expression Analysis (LTEA) Assay for Interleukin 6 (IL6) using HepaRG (AID 2283509)
In short: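 qRT-PCR read-out of IL6 transcript, normalized to three housekeeping genes, after 48 h chemical exposure of HepaRG cells; 8-point half-log series, top 100 uM, 0.5% DMSO vehicle. Bidirectional curve fitting against DMSO baseline.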

[2] = read-out: Interleukin 6 Receptor (IL6R), IL6R (gene 3570); experiment: LTEA_HepaRG_IL6R: Life Technologies and Expression Analysis (LTEA) Assay for Interleukin 6 Receptor (IL6R) using HepaRG (AID 2283510);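 for AC50: TaqMan qRT-PCR signal normalized to ACTB GAPDH and POLR2A housekeeping genes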
In short: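 Cells were thawed, plated and cultured 48 h, then medium was changed to serum-free induction medium. Chemicals were added in duplicate (100 uM top, half-log steps, 0.5% DMSO) for 48 h. Lysates were analyzed by qRT-PCR for IL6R expression.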

[3] = read-out: Potassium channel subfamily K member 1 (KCNK1), KCNK1 (gene 3775); experiment: LTEA_HepaRG_KCNK1: Life Technologies and Expression Analysis (LTEA) Assay for Potassium channel subfamily K member 1 (KCNK1) using HepaRG (AID 2283511)
In short: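 HepaRG, 48 h exposure, 8-pt half-log series top 100 uM, 0.5% DMSO vehicle, duplicates. Readout: KCNK1 transcript by qRT-PCR (Fluidigm array), housekeeping-normalized; bidirectional curve fit relative to DMSO baseline.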

[4] = read-out: Keratin 19 (KRT19), KRT19 (gene 3880); experiment: LTEA_HepaRG_KRT19: Life Technologies and Expression Analysis (LTEA) Assay for Keratin 19 (KRT19) using HepaRG (AID 2283512)
In short: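 Differentiated human HepaRG cells, plated 48 h, were exposed in duplicate for 48 h in serum-free induction medium to eight half-log concentrations up to 100 uM in 0.5% DMSO. KRT19 mRNA was quantified by qRT-PCR, normalized to ACTB, GAPDH and POLR2A, and fitted bidirectionally versus DMSO.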

[5] = read-out: JUN Transcription Factor, JUN (gene 3725); experiment: LTEA_HepaRG_JUN: Life Technologies and Expression Analysis (LTEA) Assay for JUN Transcription Factor using HepaRG (AID 2283513)
In short: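 Read-out is JUN transcript level by TaqMan qRT-PCR, normalized to ACTB, GAPDH and POLR2A, after 48 h chemical treatment of HepaRG cells. Concentration-response spanned eight half-log points up to 100 uM in 0.5% DMSO.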

[6] = read-out: Lipase C (LIPC), LIPC (gene 3990); experiment: LTEA_HepaRG_LIPC: Life Technologies and Expression Analysis (LTEA) Assay for Lipase C (LIPC) using HepaRG (AID 2283514)
In short: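 HepaRG, 48 h exposure, 8-pt half-log series from 100 uM in 0.5% DMSO, duplicates. Readout: LIPC mRNA by Fluidigm qRT-PCR, housekeeping-normalized (ACTB/GAPDH/POLR2A). Gain or loss fitted bidirectionally against DMSO baseline.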

[7] = read-out: Lipoprotein lipase (LPL), LPL (gene 4023); experiment: LTEA_HepaRG_LPL: Life Technologies and Expression Analysis (LTEA) Assay for Lipoprotein lipase (LPL) using HepaRG (AID 2283515)
In short: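 HepaRG, 48 h exposure, 8-pt half-log dilutions from 100 uM, 0.5% DMSO vehicle, duplicates; qRT-PCR (Fluidigm array) of LPL mRNA vs housekeeping genes; bidirectional curve fit relative to DMSO baseline.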

[8] = read-out: MicroRNA 122 (MIR122), gene 406906; experiment: LTEA_HepaRG_MIR122: Life Technologies and Expression Analysis (LTEA) Assay for MicroRNA 122 (MIR122) using HepaRG (AID 2283516); note: the transcript read is the microRNA miR-122
In short: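 Human liver HepaRG cultures receive test chemicals for 48 h at eight half-log concentrations from 100 uM. Expression is quantified by qRT-PCR with ACTB/GAPDH/POLR2A normalization and fitted bidirectionally against 0.5% DMSO.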

[9] = read-out: matrix metalloproteinase-10 (MMP10), MMP10 (gene 4319); experiment: LTEA_HepaRG_MMP10: Life Technologies and Expression Analysis (LTEA) Assay for matrix metalloproteinase-10 (MMP10) using HepaRG (AID 2283517)
In short: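 Transcript levels come from Fluidigm qRT-PCR normalized to three housekeeping genes, with curves fitted bidirectionally against 0.5% DMSO. Human HepaRG cells were dosed for 48 hours at concentrations up to 100 uM.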

[10] = read-out: MYC, MYC (gene 4609); experiment: LTEA_HepaRG_MYC: Life Technologies and Expression Analysis (LTEA) Assay for MYC using HepaRG (AID 2283518)
In short: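 Differentiated human HepaRG cells, plated 48 h then switched to serum-free induction medium, were exposed in duplicate for 48 h to 8-point half-log series up to 100 uM in 0.5% DMSO. MYC mRNA measured by qRT-PCR, normalized to ACTB/GAPDH/POLR2A.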

Measured: AC50

OC(c1ccc(Cl)cc1)(c1ccc(Cl)cc1)C(Cl)(Cl)Cl
active: [1] 76.6 µM | [3] 50 µM | [4] 50 µM | [6] 77.7 µM | [8] 64.9 µM | [9] 67.2 µM | [10] 73.7 µM
inactive: [2] | [5] | [7]

CCOC(=O)C(C)OC(=O)c1cc(Oc2ccc(C(F)(F)F)cc2Cl)ccc1[N+](=O)[O-] (configuration not stated)
active: [1] 9.92 µM | [4] 13.3 µM
inactive: all other assays above

CC(C)Nc1nc(Cl)nc(NC(C)C)n1
inactive: all assays above

CC(C)N1C(=O)c2ccccc2NS1(=O)=O
inactive: all assays above

Clc1nc(Cl)nc(Nc2ccccc2Cl)n1
inactive: all assays above

CS(=O)(=O)c1cc(C(F)(F)F)ccc1C(=O)c1cnoc1C1CC1
not listed: [2]
inactive: all other assays above

CC(C)=CC1C(C(=O)OCc2coc(Cc3ccccc3)c2)C1(C)C (configuration not stated)
inactive: all assays above

CC1(C)CON(Cc2ccccc2Cl)C1=O
inactive: all assays above

CCCCOCN(C(=O)CCl)c1c(CC)cccc1CC
inactive: all assays above

CCOc1nc(F)cc2nc(S(=O)(=O)Nc3c(Cl)cccc3Cl)nn12
active: [1] 29.8 µM | [4] 9.92 µM
inactive: all other assays above

CCOP(=O)(OCC)Oc1nc(Cl)c(Cl)cc1Cl
active: [2] 60.2 µM | [6] 78.7 µM | [7] 61.5 µM | [8] 87.7 µM | [10] 49.8 µM
inactive: all other assays above

CNC(=O)N(C)c1nnc(C(C)(C)C)s1
not listed: [4]
inactive: all other assays above

O=C1C2CC=CCC2C(=O)N1SC(Cl)(Cl)Cl (configuration not stated)
active: [6] 49.2 µM | [7] 73.5 µM | [9] 49.2 µM
inactive: all other assays above

CCN(CC)C(=O)C(C)Oc1cccc2ccccc12 (configuration not stated)
active: [4] 50 µM | [6] 69.6 µM | [8] 81.1 µM
not listed: [2]
inactive: all other assays above

Cc1c(COC(=O)[C@@H]2[C@H](/C=C(\Cl)C(F)(F)F)C2(C)C)cccc1-c1ccccc1
inactive: all assays above

CCNC(=O)NC(=O)C(C#N)=NOC
active: [6] 50 µM
not listed: [2]
inactive: all other assays above

N#Cc1c[nH]cc1-c1cccc2c1OC(F)(F)O2
active: [2] 19.6 µM | [4] 23.9 µM | [6] 46.7 µM | [7] 7.8 µM | [10] 80.3 µM
inactive: all other assays above

N#Cc1c(Cl)cccc1Cl
not listed: [2]
inactive: all other assays above

Cn1c(-c2ccccc2)cc(-c2ccccc2)[n+]1C
active: [4] 24 µM | [6] 28 µM | [7] 11.4 µM | [8] 28.7 µM | [10] 3.12 µM
inactive: [1] | [2] | [3] | [5]

COC(=O)NS(=O)(=O)c1ccc(N)cc1
inactive: all assays above

O=C(Nc1ccccc1-c1ccc(Cl)cc1)c1cccnc1Cl
inactive: all assays above

O=c1n(Cl)c(=O)n(Cl)c(=O)n1Cl
inactive: all assays above

COC(=O)c1c(C(F)F)nc(C(F)(F)F)c(C2=NCCS2)c1CC(C)C
active: [2] 12.2 µM
inactive: all other assays above

CSC(=O)c1c(C(F)F)nc(C(F)(F)F)c(C(=O)SC)c1CC(C)C
active: [6] 91.9 µM | [8] 49.8 µM
inactive: all other assays above

CC1(C)CCC(=Cc2ccc(Cl)cc2)C1(O)Cn1cncn1 (configuration not stated)
inactive: all assays above

COP(=S)(OC)Oc1ccc([N+](=O)[O-])c(C)c1
inactive: all assays above

CO/N=C(/C1=NOCCO1)c1ccccc1Oc1ncnc(Oc2ccccc2Cl)c1F
active: [1] 28.4 µM | [4] 13.3 µM | [6] 30.1 µM | [7] 23.2 µM | [8] 26.4 µM | [9] 50 µM | [10] 29.9 µM
inactive: [2] | [3] | [5]

CNC(=O)Oc1cccc2ccccc12
inactive: all assays above

CN/C(=N\[N+](=O)[O-])NCc1cnc(Cl)s1
active: [3] 50 µM | [4] 17.8 µM
inactive: all other assays above

Cc1ccc(N=CN(C)C=Nc2ccc(C)cc2C)c(C)c1
inactive: all assays above

CCOc1cc(C(C)(C)C)ccc1C1COC(c2c(F)cccc2F)=N1 (configuration not stated)
active: [4] 4.11 µM | [6] 33 µM | [7] 52.9 µM | [10] 33 µM
inactive: all other assays above

CC(C)N1C(=O)N(c2ccccc2)CSC1=NC(C)(C)C
inactive: [2] | [3] | [5] | [9]
active: [1] 77.1 µM | [4] 50 µM | [6] 72.2 µM | [7] 78.7 µM | [8] 81.4 µM | [10] 72.2 µM

COCC(C)N(C(=O)CCl)c1c(C)csc1C (configuration not stated)
active: [1] 22.7 µM
not listed: [4]
inactive: all other assays above

CC1(C)C(C=C(Cl)Cl)C1C(=O)OC(C#N)c1cccc(Oc2ccccc2)c1 (configuration not stated)
inactive: all assays above

C=C(C)CN(CC)c1c([N+](=O)[O-])cc(C(F)(F)F)cc1[N+](=O)[O-]
inactive: all assays above

Nc1c(Cl)c(F)nc(OCC(=O)O)c1Cl
not listed: [2]
inactive: all other assays above
